Hits are enriched below; roughly 14% of the tested compounds scored in any of these assays.
HCMV inh: blocks human cytomegalovirus replication. HFF cells, HCMV-luciferase reporter, 72 h; stronger effect = lower value. 410,000 tested, 4.5% active. AID 1259415. activity change, negative = inhibition, % at 57.5 µM; in the data active = activity change below about -60%; inconclusive = no clear call, values can overlap the other calls; inactive = above about -39%
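Human foreskin fibroblasts infected with luciferase-reporter HCMV at MOI 1 PFU/cell, compounds at two doses. Luciferase measured 72 h post infection; normalized to buffer-only basal and Salinomycin (10uM) controls.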
Pf growth 48h: P. falciparum growth inhibition at 48 hours (one generation); P. falciparum luciferase growth in erythrocytes, 48 h; Potency, µM (titrated, usually from 28.7 µM), without a hit: at the top dose activity change, negative = inhibition, usual class: inhibitors; 310,000 tested, 5.9% active; AID 504832; note: potency is the fitted concentration of half-maximal effect
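First compound was added to culture medium, then infected red cells at 0.1% parasitemia and 2% hematocrit (final). After incubation at 37 C under 5% CO2, luciferase detection reagent was dispensed and light output recorded.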
FBPA Giardia inh: Giardia lamblia aldolase inhibition; Potency, µM (doses to about 59.6 µM), without a hit: at the highest dose activity, negative = inhibition, actives largely listed as inhibitors; purified Giardia FBPA; 290,000 tested, 0.71% active; A8B2U2; note: potency is the fitted concentration of half-maximal effect; nearly all actives have a fitted effect of over 55% in size
Target sequence (A8B2U2 whole entry, looked up): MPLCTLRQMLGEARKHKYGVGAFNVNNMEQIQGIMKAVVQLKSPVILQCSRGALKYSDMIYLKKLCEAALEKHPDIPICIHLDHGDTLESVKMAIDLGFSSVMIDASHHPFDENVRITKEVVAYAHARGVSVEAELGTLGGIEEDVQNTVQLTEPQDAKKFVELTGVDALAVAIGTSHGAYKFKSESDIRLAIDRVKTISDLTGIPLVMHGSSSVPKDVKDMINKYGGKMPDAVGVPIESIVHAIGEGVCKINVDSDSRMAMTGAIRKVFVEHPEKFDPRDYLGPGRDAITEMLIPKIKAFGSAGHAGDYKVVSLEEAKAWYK
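Giardia FBPA (40 nM reagent) was preincubated 10 min at RT with compound (up to 57.5 uM final), then substrate plus GAPDH/TPI/NAD/arsenate coupling system with diaphorase/resazurin was added; resorufin fluorescence (525/598 nm) was read after 20 min.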
Sm TGR block: S. mansoni TGR enzyme inhibition. AID 485364. purified TGR, DTNB reduction, TNB absorbance 405 nm. 360,000 tested, 3% active. Q962Y6. Potency, µM (highest dose often 114 µM), inactives show at the highest dose activity change, negative = inhibition, hits mostly inhibitors; note: potency is the fitted concentration of half-maximal effect; nearly all actives have a fitted effect of over 60% in size
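First, TGR (20 nM dispensed) and NADPH were mixed with compound. Second, a 15 min room-temperature incubation followed. Third, further NADPH and then DTNB were added to start the reaction. Finally, TNB absorbance was monitored kinetically.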
Pf growth 96h: P. falciparum growth inhibition at 96 hour, primary screen for plastid delayed-death inhibitors | P. falciparum luciferase reporter growth, 96 h | Potency, µM (top dose mostly 28.7 µM), for inactives: top-dose activity change, negative = inhibition, hits mostly inhibitors | 320,000 tested, 6.9% active; note: potency is the fitted concentration of half-maximal effect
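Plates of compound plus infected erythrocytes (2% hematocrit, 0.05% parasitemia final) incubate 96 hours, 37 C, 5% CO2. Detection reagent added; reduced luminescence from the parasites' luciferase reporter flags inhibition.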
An asterisk follows results filed as active; ? = inconclusive; nt = no result shown; [ ] = another dose, or the depositor's remark. Unless noted, calls come from the whole dose curve; as a rule, active = well fitted curve in the direction sought with a large enough effect; inconclusive = small, poorly fitted or top-dose-only effect, or another doubt; inactive = no such curve, though single readings can be large; an effect the other way counts as inactive or inconclusive. % is set by controls: 0 for no effect and ±100 for the full control effect.

SMILES	HCMV inh	Pf growth 48h	FBPA Giardia inh	Sm TGR block	Pf growth 96h
O=C(O)CCc1ccc(-c2ccccc2)n1CC1CCCO1 (stereo unspecified)	23	1%	-9%	0%	nt
CC(=O)N[C@@H]1C(O[C@H]2O[C@H](C(=O)O)C(O)[C@H](O)[C@H]2O)[C@H](O)[C@@H](CO)O[C@H]1O[C@@H]1C(C(=O)O)O[C@@H](O[C@H]2[C@H](O)[C@@H](CO)OC(O)[C@@H]2NC(C)=O)[C@H](O)[C@H]1O (stereo partly specified)	nt	2%	nt	nt	1.7µM*
CCCOC(=O)CN1C(=O)c2ccc(C(=O)OCCC)cc2C1=O	-1	3%	-1%	-26%	nt
COCCOC(=O)C1=C(C)N=C2SCCC(=O)N2C1c1ccc(OCc2ccccc2)c(OC)c1 (stereo unspecified)	-7	nt	nt	-7%	nt
CCOc1ccc(CN(C(=O)c2cc(=O)c3cc(C)cc(C)c3o2)C2CCS(=O)(=O)C2)cc1 (stereo unspecified)	165	3.7µM*	nt	1%	0%
CCOC(=O)c1ccc(N(CC(=O)NC2CCCC2)C(=O)CNC(=O)c2ccco2)cc1	3	9.3µM*	1%	-14%	7%
O=C(Nc1cccc(C(=O)OCc2cc(=O)n3c4c(sc3n2)CCCC4)c1)c1cccc(F)c1	-74*	nt	nt	4%	nt
COc1cc(/C=C2\SC(=Nc3ccccc3)NC2=O)cc(Cl)c1O	-4	0%	-13%	-13%	6.6µM*
O=c1c(O)cc(C2Oc3cc(O)cc(O)c3CC2O)cc2c(C3Oc4cc(O)cc(O)c4CC3O)cc(O)c(O)c12 (stereo unspecified)	nt	nt	0.89µM*	nt	nt
COc1ccc(Cn2c(O)c(/C=N/NC(=O)c3cccnc3)c3ccccc3c2=O)cc1	-15	13µM*	-9%	-12%	5.2µM*
O=C(CN1CCN(Cc2ccccc2Cl)C1=O)NCCCN1CCOCC1	-17	2%	6%	8%	20%
Cc1ccccc1Cc1c(C)nc2nc(SCC(=O)NCc3ccco3)nn2c1C	0	-14%	-2%	25µM*	7%
O=[N+]([O-])c1ccc(O)c(CNCc2ccccc2)c1	8	nt	nt	nt	nt
CC(=O)Nc1ccc(-c2nccc3[nH]nc(-c4cccc(C(F)(F)F)c4)c23)cc1	-102*	nt	nt	nt	nt
COc1ccc(NC(=O)C2CCN(C(=O)Nc3ccccc3)CC2)cc1S(=O)(=O)N(C)C	0	?	nt	0%	?
Clc1cccc(-c2nn3c(Cn4cnc5ccccc54)nnc3s2)c1	31	13µM*	3%	0%	13%
CCOC(=S)SCC(=O)Nc1nccs1	3	?	2%	7%	6%
Cc1cc(C)n2nc(C(=O)OCC(=O)Nc3cc(S(=O)(=O)N4CCOCC4)ccc3Cl)nc2n1	-13	nt	nt	nt	nt
COc1ccc(OC)c(NC(=S)NC(=O)c2ccc(Br)o2)c1	-34	20%	nt	-27%	20%
O=C1N/C(=N\N=C\c2ccc3ncccc3c2)SC1Cc1ccc(SC(F)F)cc1 (stereo unspecified)	20	15%	-9%	0%	nt
CCOC(=S)SCC(=O)Nc1nc(C)c(C)s1	65	19%	-12%	8%	91%
CCOC(=O)[C@H]1[C@H]2COc3ccc(Br)cc3[C@H]2N2C(=O)CN(CCc3c[nH]c4ccccc34)C(=O)[C@@]12C	46	nt	nt	nt	nt
COc1ccc2sc(N(CCCN(C)C)C(=O)c3ccc(S(=O)(=O)N4CCCC4)cc3)nc2c1	15	-20%	nt	-1%	6%
CCOC(=O)C1(CCc2ccccc2)CCN(C(=O)C2=C(C)OCCO2)CC1	-35	-4%	5%	0%	?
COc1cc(-c2c(-c3cc(OC)c(OC)c(OC)c3)noc2C)ccc1F	-94*	5%	-18%	-11%	?
SMILES	HCMV inh	Pf growth 48h	FBPA Giardia inh	Sm TGR block	Pf growth 96h
COc1ccc(CCC(=O)Nc2ncc(C)s2)cc1	27	15%	1%	-7%	13%
O=C(NC1CCCC1)C(c1cccnc1)N(CCc1ccccc1)C(=O)c1ccco1 (stereo unspecified)	6	5.2µM*	4%	nt	43%
CC(=O)Nc1ccc(N2C(=O)c3cccc4c(O)ccc(c34)C2=O)cc1	?	-1%[0.00184 µM]	?	?	22%
COc1ccccc1N1CCN(c2cc(C)nc3nc(-c4ccc(Cl)cc4)nn23)CC1	-16	nt	nt	0%	nt
C=CCOC(=O)C1=C(C)N=c2s/c(=C3\C(=O)N(CC(=O)O)c4ccccc43)c(=O)n2C1c1ccc(OC)cc1 (stereo unspecified)	?	0%	-8%	18µM*	32%
CCN(CC)CCCn1c2c(c(SCC(=O)Nc3nc4ccccc4s3)nc1=O)CCC2	-2	?	nt	7%	13µM*
